# Assay results taken from PMC7862700, “An all-to-all approach to the identification of sequence-specific readers for epigenetic DNA modifications on cytosine”.
# Columns and labels:
# Assay in all cases: DAPPL (digital affinity profiling via proximity ligation, sequencing); 10 mM Tris-HCl pH 7.5, 50 mM NaCl, 1 mM DTT, 4% glycerol, room temperature, 30 min; GST-TFs on glutathione beads, 16-mer random dsDNA library, 0.1% formaldehyde crosslink after washing; high values mean tight binding
# [1] = molecular target: T1, FLI1 (Homo sapiens, UniProt Q01543 1-452); conditions: protein: recombinant; tags: N-terminal GST; dsDNA, one strand shown
# T1 sequence: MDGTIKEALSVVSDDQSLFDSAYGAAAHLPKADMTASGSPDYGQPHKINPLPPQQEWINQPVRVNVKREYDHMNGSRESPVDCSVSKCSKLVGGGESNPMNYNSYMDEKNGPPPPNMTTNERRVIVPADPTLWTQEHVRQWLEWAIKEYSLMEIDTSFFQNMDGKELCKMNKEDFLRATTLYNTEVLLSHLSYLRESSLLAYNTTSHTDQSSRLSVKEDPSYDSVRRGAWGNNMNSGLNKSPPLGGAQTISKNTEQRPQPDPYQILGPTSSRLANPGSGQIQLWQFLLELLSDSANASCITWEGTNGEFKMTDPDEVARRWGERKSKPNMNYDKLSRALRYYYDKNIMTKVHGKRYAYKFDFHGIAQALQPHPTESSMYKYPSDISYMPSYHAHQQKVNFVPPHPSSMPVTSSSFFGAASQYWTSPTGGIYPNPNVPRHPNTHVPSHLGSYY
# Method in brief: (§1)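 Each value of binding signal is a hexamer's read frequency for a factor divided by the same hexamer's frequency in the tag-only sample. Barcoded, bead-captured GST fusions of human transcription factors made in yeast were pooled with that sample and incubated with 200 nmole of a random double-stranded 16-mer DNA library in Tris/NaCl/DTT/glycerol buffer at room temperature for 30 min. Washing, 0.1% formaldehyde crosslinking, proximity ligation, PCR and Illumina NextSeq500 sequencing followed.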
# [2] = molecular target: T2, ELK1 (Homo sapiens, UniProt P19419 1-428); conditions: protein: recombinant; tags: N-terminal GST; dsDNA, one strand shown
# T2 sequence: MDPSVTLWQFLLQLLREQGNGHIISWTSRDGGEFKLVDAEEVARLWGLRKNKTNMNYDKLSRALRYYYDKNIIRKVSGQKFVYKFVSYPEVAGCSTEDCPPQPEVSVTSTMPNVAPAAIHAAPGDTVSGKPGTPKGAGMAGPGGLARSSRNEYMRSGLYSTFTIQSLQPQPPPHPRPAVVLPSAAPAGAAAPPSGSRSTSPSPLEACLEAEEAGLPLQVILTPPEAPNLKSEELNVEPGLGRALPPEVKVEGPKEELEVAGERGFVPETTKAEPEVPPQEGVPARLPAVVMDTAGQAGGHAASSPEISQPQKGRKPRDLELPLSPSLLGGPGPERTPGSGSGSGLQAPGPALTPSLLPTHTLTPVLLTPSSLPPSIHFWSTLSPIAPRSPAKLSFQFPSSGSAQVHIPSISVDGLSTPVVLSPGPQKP
# Method in brief: as §1
# [3] = molecular target: T3, GABPA (Homo sapiens, UniProt Q06546 1-454); conditions: protein: recombinant; tags: N-terminal GST; dsDNA, one strand shown
# T3 sequence: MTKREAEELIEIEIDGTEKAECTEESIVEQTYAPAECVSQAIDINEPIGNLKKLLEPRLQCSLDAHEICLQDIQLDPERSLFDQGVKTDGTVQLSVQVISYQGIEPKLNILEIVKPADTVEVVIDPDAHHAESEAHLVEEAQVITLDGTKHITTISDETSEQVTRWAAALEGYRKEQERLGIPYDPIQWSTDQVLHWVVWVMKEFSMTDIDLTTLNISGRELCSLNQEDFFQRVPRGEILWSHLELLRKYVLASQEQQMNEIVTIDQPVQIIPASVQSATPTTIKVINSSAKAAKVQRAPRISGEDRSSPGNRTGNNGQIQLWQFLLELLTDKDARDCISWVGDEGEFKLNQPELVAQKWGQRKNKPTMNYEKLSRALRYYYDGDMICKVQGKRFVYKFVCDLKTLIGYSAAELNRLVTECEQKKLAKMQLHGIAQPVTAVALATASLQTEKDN
# Method in brief: as §1
# [4] = molecular target: ELF1 (Homo sapiens, UniProt P32519 1-619); conditions: protein: recombinant; tags: N-terminal GST; dsDNA, one strand shown
# Sequence of ELF1 (P32519 whole entry): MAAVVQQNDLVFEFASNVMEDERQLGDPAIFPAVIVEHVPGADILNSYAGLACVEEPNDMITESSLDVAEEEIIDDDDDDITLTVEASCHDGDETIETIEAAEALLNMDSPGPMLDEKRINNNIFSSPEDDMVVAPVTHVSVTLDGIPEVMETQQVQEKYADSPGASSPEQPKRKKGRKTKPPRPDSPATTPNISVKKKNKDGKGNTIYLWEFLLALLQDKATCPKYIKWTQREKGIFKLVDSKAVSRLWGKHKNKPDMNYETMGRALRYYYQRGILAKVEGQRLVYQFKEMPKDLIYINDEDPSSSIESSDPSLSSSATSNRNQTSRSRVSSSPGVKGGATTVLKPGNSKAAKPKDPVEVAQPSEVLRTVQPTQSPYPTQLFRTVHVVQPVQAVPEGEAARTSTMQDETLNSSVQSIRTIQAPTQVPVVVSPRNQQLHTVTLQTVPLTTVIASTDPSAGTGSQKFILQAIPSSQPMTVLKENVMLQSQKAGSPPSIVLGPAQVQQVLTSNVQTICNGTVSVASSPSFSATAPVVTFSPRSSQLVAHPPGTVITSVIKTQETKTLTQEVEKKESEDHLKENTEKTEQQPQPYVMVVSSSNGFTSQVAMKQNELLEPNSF
# Method in brief: as §1
# [5] = molecular target: T4, EHF (Homo sapiens, UniProt Q9NZC4 1-300); conditions: protein: recombinant; tags: N-terminal GST; dsDNA, one strand shown
# T4 sequence: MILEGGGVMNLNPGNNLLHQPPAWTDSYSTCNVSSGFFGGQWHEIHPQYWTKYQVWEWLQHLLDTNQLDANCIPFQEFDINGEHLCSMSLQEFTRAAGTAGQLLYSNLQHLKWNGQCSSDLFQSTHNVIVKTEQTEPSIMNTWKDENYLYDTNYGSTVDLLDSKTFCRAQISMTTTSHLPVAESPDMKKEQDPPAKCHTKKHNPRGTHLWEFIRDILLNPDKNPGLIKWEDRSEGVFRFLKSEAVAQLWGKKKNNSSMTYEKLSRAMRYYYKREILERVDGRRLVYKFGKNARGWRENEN
# Method in brief: as §1
# [6] = molecular target: T5, ELK3 (Homo sapiens, UniProt P41970 1-407); conditions: protein: recombinant; tags: N-terminal GST; dsDNA, one strand shown
# T5 sequence: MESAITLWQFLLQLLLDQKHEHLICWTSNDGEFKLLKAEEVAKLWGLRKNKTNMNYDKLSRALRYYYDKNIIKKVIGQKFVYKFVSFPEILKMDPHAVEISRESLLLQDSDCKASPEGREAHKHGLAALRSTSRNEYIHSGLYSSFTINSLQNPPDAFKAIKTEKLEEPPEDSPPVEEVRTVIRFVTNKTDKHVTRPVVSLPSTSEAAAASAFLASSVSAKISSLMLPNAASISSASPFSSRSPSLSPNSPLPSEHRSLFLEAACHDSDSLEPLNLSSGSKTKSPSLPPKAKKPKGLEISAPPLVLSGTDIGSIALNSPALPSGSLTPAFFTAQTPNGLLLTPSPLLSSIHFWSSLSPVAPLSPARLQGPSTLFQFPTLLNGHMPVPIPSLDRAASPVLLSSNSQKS
# Method in brief: as §1
# [7] = molecular target: T6, FEV (Homo sapiens, UniProt Q99581 1-238); conditions: protein: recombinant; tags: N-terminal GST; dsDNA, one strand shown
# T6 sequence: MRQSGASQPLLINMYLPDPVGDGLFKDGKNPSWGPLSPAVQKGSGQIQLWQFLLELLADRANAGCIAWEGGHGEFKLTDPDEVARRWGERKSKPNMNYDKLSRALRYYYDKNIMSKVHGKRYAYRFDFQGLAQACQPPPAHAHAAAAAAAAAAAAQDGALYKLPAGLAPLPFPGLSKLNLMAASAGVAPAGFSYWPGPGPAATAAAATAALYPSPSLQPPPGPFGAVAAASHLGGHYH
# Method in brief: as §1
# [8] = molecular target: ETV5 (Homo sapiens, UniProt P41161 1-510); conditions: protein: recombinant; tags: N-terminal GST; dsDNA, one strand shown
# Sequence of ETV5 (P41161 whole entry): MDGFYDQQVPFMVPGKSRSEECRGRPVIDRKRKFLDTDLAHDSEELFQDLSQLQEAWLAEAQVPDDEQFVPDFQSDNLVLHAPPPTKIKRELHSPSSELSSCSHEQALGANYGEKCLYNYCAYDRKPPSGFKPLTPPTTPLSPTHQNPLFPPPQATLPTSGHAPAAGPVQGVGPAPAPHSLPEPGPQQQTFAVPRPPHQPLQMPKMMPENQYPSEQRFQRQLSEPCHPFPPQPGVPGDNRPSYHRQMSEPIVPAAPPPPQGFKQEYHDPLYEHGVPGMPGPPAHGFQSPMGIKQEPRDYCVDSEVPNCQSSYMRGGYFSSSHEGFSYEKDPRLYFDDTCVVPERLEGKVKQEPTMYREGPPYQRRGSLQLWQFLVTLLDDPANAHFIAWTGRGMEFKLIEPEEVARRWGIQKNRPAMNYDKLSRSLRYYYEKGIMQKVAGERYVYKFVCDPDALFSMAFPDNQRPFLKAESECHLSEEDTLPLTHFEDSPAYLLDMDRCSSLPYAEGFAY
# Method in brief: as §1
# [9] = molecular target: HSF1 (Homo sapiens, UniProt Q00613 1-529); conditions: protein: recombinant; tags: N-terminal GST; chain copies: 3; dsDNA, one strand shown
# Sequence of HSF1 (Q00613 whole entry): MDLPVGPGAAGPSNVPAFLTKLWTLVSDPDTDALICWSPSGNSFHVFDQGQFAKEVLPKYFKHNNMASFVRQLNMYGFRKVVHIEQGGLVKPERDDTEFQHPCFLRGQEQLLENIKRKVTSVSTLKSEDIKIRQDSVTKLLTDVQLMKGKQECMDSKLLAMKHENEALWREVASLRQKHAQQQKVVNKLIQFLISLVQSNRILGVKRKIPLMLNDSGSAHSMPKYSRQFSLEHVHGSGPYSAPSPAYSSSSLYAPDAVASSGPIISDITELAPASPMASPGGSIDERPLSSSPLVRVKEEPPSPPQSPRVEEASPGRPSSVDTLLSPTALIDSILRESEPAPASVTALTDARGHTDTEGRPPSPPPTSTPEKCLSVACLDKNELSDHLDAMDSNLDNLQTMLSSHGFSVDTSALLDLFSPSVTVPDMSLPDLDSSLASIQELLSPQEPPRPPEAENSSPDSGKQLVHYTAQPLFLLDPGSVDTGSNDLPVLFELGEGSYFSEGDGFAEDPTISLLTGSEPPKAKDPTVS
# Method in brief: as §1
# [10] = molecular target: T7, SPIC (Homo sapiens, UniProt Q8N5J4 1-248); conditions: protein: recombinant; tags: N-terminal GST; dsDNA, one strand shown
# T7 sequence: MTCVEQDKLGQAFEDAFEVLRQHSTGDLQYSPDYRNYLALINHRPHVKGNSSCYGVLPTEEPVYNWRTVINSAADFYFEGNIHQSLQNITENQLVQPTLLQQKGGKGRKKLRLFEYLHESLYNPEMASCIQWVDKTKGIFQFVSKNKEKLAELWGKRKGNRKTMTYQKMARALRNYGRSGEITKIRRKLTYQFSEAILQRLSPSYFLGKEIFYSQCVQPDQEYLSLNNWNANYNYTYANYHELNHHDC
# Method in brief: as §1
# [11] = molecular target: ELF4 (Homo sapiens, UniProt Q99607 1-663); conditions: protein: recombinant; tags: N-terminal GST; dsDNA, one strand shown
# Sequence of ELF4 (Q99607 whole entry): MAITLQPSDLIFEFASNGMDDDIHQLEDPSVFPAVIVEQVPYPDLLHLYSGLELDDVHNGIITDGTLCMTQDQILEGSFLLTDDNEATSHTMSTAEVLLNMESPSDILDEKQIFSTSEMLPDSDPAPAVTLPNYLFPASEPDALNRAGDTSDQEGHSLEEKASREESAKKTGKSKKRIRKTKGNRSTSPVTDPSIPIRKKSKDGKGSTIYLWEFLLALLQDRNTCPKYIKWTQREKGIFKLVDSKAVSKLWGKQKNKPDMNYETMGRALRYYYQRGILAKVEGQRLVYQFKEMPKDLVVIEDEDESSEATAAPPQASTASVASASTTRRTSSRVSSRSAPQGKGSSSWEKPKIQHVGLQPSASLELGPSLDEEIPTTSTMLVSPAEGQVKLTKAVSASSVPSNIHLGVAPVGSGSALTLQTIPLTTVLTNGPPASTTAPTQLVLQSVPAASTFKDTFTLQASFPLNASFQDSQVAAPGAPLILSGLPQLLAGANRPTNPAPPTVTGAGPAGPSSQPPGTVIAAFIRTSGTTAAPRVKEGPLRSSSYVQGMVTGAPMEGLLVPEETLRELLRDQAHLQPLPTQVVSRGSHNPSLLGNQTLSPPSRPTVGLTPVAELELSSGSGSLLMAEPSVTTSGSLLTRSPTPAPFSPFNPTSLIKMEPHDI
# Method in brief: as §1
# [12] = molecular target: T8, ELK4 (Homo sapiens, UniProt P28324-2 1-405); conditions: protein: recombinant; tags: N-terminal GST; dsDNA, one strand shown
# T8 sequence: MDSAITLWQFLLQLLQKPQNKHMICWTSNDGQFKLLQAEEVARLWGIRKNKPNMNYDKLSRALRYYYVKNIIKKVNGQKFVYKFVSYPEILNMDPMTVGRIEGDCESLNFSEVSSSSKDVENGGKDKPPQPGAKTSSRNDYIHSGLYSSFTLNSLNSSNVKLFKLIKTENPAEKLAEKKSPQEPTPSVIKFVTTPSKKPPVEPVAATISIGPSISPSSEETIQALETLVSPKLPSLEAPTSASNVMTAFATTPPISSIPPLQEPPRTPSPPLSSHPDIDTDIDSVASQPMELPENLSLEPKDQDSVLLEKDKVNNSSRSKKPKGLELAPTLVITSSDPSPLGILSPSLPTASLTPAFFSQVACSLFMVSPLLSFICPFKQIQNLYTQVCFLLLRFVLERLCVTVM
# Method in brief: as §1
# [13] = molecular target: T9, ETV2 (Homo sapiens, UniProt O00321 1-342); conditions: protein: recombinant; tags: N-terminal GST; dsDNA, one strand shown
# T9 sequence: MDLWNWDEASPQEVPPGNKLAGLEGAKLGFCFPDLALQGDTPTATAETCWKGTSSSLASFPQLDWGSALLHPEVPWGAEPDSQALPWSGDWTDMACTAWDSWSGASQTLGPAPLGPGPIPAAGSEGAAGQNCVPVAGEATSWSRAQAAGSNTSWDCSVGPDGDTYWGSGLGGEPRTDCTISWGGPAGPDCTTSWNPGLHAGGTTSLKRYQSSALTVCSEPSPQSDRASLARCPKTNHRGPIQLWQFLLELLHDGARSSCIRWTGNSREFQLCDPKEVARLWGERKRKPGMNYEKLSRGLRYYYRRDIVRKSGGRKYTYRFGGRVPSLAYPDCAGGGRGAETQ
# Method in brief: as §1
# [14] = molecular target: T10, ELF3 (Homo sapiens, UniProt P78545 1-371); conditions: protein: recombinant; tags: N-terminal GST; dsDNA, one strand shown
# T10 sequence: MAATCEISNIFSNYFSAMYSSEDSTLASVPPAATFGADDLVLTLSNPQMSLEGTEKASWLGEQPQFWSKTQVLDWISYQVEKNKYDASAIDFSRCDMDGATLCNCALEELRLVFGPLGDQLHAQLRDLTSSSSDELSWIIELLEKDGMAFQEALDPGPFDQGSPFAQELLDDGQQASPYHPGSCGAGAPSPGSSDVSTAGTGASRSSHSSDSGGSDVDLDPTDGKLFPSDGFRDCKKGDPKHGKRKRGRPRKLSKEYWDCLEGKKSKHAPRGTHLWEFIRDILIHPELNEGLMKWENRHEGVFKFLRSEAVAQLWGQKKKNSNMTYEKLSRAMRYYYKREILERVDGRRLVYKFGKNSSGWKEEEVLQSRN
# Method in brief: as §1
# [15] = molecular target: CRX (Homo sapiens, UniProt O43186 1-299); conditions: protein: recombinant; tags: N-terminal GST; dsDNA, one strand shown
# Sequence of CRX (O43186 whole entry): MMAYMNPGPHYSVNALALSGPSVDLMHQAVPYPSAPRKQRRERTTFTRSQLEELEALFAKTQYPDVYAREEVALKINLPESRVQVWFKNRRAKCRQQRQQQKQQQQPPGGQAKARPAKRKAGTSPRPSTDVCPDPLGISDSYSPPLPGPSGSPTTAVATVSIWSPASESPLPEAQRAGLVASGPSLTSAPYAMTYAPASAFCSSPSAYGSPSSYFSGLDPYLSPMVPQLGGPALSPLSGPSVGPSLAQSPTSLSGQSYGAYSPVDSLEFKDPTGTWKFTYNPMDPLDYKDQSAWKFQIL
# Method in brief: as §1
# [16] = molecular target: ETV1 (Homo sapiens, UniProt P50549 1-477); conditions: protein: recombinant; tags: N-terminal GST; dsDNA, one strand shown
# Sequence of ETV1 (P50549 whole entry): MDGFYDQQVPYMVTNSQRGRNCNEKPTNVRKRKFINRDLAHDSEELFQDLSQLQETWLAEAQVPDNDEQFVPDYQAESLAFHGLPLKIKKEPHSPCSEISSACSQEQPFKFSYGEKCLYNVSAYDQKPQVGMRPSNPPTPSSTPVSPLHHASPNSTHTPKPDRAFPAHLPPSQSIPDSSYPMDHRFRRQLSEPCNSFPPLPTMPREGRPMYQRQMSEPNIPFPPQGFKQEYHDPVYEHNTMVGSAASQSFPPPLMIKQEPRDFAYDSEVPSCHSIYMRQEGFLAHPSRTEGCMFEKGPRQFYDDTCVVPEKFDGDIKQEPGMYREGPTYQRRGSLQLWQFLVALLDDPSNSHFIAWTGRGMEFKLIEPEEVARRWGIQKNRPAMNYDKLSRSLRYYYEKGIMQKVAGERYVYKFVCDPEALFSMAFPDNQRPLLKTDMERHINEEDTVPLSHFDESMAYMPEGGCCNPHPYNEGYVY
# Method in brief: as §1
sequence,measurement,setting,value
TGAGCT,binding signal,[1],"1.15 fold enrichment (6-mer frequency, TF over GST control)"
same,binding signal,[2],"1.08 fold enrichment (6-mer frequency, TF over GST control)"
same,binding signal,[3],"1.05 fold enrichment (6-mer frequency, TF over GST control)"
same,binding signal,[4],"1.02 fold enrichment (6-mer frequency, TF over GST control)"
same,binding signal,[5],"1.16 fold enrichment (6-mer frequency, TF over GST control)"
same,binding signal,[6],"1.05 fold enrichment (6-mer frequency, TF over GST control)"
same,binding signal,[7],"1.09 fold enrichment (6-mer frequency, TF over GST control)"
same,binding signal,[8],"1.07 fold enrichment (6-mer frequency, TF over GST control)"
same,binding signal,[9],"1.06 fold enrichment (6-mer frequency, TF over GST control)"
same,binding signal,[10],"1.03 fold enrichment (6-mer frequency, TF over GST control)"
same,binding signal,[11],"1.1 fold enrichment (6-mer frequency, TF over GST control)"
same,binding signal,[12],"1.17 fold enrichment (6-mer frequency, TF over GST control)"
same,binding signal,[13],"1.19 fold enrichment (6-mer frequency, TF over GST control)"
same,binding signal,[14],"1.23 fold enrichment (6-mer frequency, TF over GST control)"
same,binding signal,[15],"1.35 fold enrichment (6-mer frequency, TF over GST control)"
same,binding signal,[16],"1.09 fold enrichment (6-mer frequency, TF over GST control)"
